We go through 99 molecules from PubChem BioAssay AID1209 (Sanford-Burnham Center for Chemical Genomics, 2008).

The campaign covered roughly 190,000 compounds. About 810 (0.43%) were called active. The entries come from a sample that favours actives as a whole. Values without a mark were called inactive. Rule as the data show it: active = inhibition above about 50%; inactive = the rest.

The target in the assay is Mannose-6-phosphate isomerase (Homo sapiens) (UniProt P34949). Kind of assay: MPI enzyme activity inhibition – biochemical, fluorescence intensity, coupled assay, primary screen (AID 1209).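 Also: plate controls were DMSO vehicle for no effect and wells lacking substrate for full effect.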 As to conditions: purified PMI enzyme, at 20 µM, active compounds read high.
Sequence of Mannose-6-phosphate isomerase (Homo sapiens) (P34949 whole entry, looked up): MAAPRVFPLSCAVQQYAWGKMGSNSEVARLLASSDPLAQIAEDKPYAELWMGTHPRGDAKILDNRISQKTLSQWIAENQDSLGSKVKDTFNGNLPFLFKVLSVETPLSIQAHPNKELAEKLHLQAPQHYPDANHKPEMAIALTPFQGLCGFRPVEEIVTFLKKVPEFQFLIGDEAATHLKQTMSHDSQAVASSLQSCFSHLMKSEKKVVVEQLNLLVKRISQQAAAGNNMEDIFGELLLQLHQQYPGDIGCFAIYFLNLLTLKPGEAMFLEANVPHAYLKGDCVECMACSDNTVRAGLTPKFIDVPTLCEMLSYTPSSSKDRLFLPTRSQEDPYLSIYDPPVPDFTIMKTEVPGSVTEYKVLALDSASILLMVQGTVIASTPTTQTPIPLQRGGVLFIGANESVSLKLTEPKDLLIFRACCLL
The inhibition is the drop in the measured response relative to a control, in per cent. Take `Oc1ccc(C=Nc2cccc3ncccc23)c(O)c1`: the inhibition is 46.8%. Turning to `CCC1N=C(SC)NC(C)=C1C(=O)c1ccccc1` (centres undefined), the inhibition was -36.6%. With `C[C@@H]1CN=C2N(CCNC(=O)CCC3CCCCC3)[C@H](Cc3ccc(O)cc3)CN21`, the inhibition was 85.3% (active). With `Cc1nc(SCC(=O)c2ccc(F)cc2)n[nH]1` the figure was -6.3%.

Regarding `c1cc(-c2ccncc2)ccn1`, the inhibition was -8.5%. Turning to `C[C@@](Cc1ccc(O)c(O)c1)(NN)C(=O)O`, the inhibition is 12.9%.

Consider `COC(=O)CCCNc1ncccc1[N+](=O)[O-]`, for which the inhibition was -0.5%. On to `CCCCn1c(=S)[nH]c2ccc(N3CCOCC3)cc2c1=O`, for which the inhibition was -8.1%. Consider `CCOC(=O)N1CCN(C(c2cccnc2)c2ccc3cccnc3c2O)CC1` (centres undefined), for which the inhibition is 60.4% (active).

`CCOC(=O)c1c(N)sn(-c2ccccc2C)c1=S`: the inhibition is 61.3% (active). In the case of `c1ccc2[nH]c(N3CCOCC3)nc2c1`, the inhibition was -5%. On to `CCCCn1c(Cc2ccccc2)nnc1SCC(=O)Nc1cc(C)on1`, for which the inhibition was 50.8% (active). The same measure for `Cc1sc2c3ccsc3ccc2[n+]1C`: -2.6%.

Regarding `O=C(Nc1cc(S(=O)(=O)N2CCOCC2)ccc1O)c1ccc2c(c1)S(=O)(=O)c1ccccc1C2=O`, the inhibition was 46.3%. For `CC(C)(C)NC(=O)COc1ccc(CNc2ncn[nH]2)cc1`, the inhibition was 6.1%. For the molecule `CC1CCCN(CCC(=O)c2ccc(Br)cc2)C1` (centres undefined), the inhibition is 60.1% (active). As to `CCOc1ccccc1N(C(=O)c1ccco1)C(C(=O)NC1CCCC1)c1cccnc1` (centres undefined), the inhibition was 5.1%. On to `CCOC(=O)c1sc(NC(=O)C2CCCO2)c(C(=O)OCC)c1C` (centres undefined), for which the inhibition is 11.4%. For `COc1cc(CNc2ccc(N3CCN(C(C)=O)CC3)cc2)ccc1OCc1ccccc1`, the inhibition is 20%.

On to `COc1ccc(C(C(=O)NC2CCCC2)N(Cc2cccs2)C(=O)c2ccn[nH]2)cc1OC` (centres undefined), for which the inhibition is 11.2%. As to `O=C(Oc1ccc(-c2cnc3ccccc3n2)cc1)c1ccco1`, the inhibition is 0.2%. As for `CN1C(=O)/C(=C\C=C2/CCCN2C)N(C)C1=S`, the inhibition is 53.2% (active). On to `CCc1ccc(S(=O)(=O)/N=C2/C=C(Sc3ncn[nH]3)C(=O)c3ccccc32)cc1`, for which the inhibition was 98.8% (active). On to `O=c1cc(O)nc(SCc2ccccc2)[nH]1`, for which the inhibition was 17.4%. For `Cc1nn(-c2cc(N3CCCCC3)ccc2N)c(=O)c2ccccc12`, the inhibition is 25.5%. The same measure for `Cn1c(-c2cccc(Br)c2)n[nH]c1=O`: -8.4%; for `CC(=O)c1c(C)oc2c1C(=O)c1ccccc1C2=O`: 0.2%; for `COc1ccc(/C=N/N(Cc2ccccc2)c2ccccc2)cc1O`: 16.7%.

For the molecule `CCOC(=O)c1ccc(N/C(=N\S(=O)(=O)c2ccccc2C)c2ccccc2)cc1`, the inhibition is 10.9%.

On to `COc1ccc(NS(=O)(=O)c2ccc(N3CCOCC3)c(NC(=O)c3ccc(F)cc3)c2)cc1`, for which the inhibition is 11.8%. For `CCN(CC)c1ccc2ccc(=O)oc2c1`, the inhibition is 2.1%. Turning to `O=c1[nH]c(CSc2nnc(COc3ccccc3)n2-c2ccccc2)nc2ccccc12`, the inhibition is -3.6%. The same measure for `COc1ccc(/C=N\NC(=O)c2cc(O)c(O)c(O)c2)cc1CN1CCN(c2ccc(F)cc2)CC1`: 58.1% (active); for `Cc1nnc(SCC(=O)c2ccc([N+](=O)[O-])cc2)s1`: 2.6%; for `O=C(Nc1ccc([N+](=O)[O-])cc1)Nc1ccc(N2CCOCC2)c2nonc12`: 34.2%. Take `O=C(O)c1nn(-c2ccccc2)c(-c2ccccc2)c1C(=O)c1ccccc1`: the inhibition is -12.5%.

As for `Cn1c(N=Nc2ccc(N3CCOCC3)cc2)[n+](C)c2ccccc21`, the inhibition was 15.1%. Consider `NC(=S)Nc1cc2ccccc2c2ccccc12`, for which the inhibition was 67.5% (active). With `CC1=C(C(=O)Nc2ccccc2C)C2(CCCCC2)C(C(N)=O)C(=S)N1` (centres undefined) the figure was -53.8%; with `CCN(CC)c1ccc(/C=N/NC(=O)Cc2cccs2)cc1`, 15.6%; with `CC(C)n1nc(C(=O)Nc2nnc(SCc3c(Cl)cccc3Cl)s2)c2ccccc2c1=O`, 7.2%. Consider `COc1ccc(S(=O)(=O)N2CCCC(C(=O)NCc3ccccn3)C2)cc1Cl` (centres undefined), for which the inhibition was 62.4% (active). `CCOC(=O)C1C(c2ccc(O)c(O)c2)NC(=S)NC1(O)C(F)(F)F` (centres undefined): the inhibition was 61.7% (active). With `CN(C(=O)CS(=O)(=O)c1cn(CC(=O)N2CCOCC2)c2ccccc12)c1ccccc1` the figure was -4.3%; with `O=C(Nc1nnc(COc2ccccc2)s1)c1ccco1`, 3.1%; with `O=C1OC(Nc2ncccn2)c2ccccc21` (centres undefined), 4.9%. As for `CC(=O)c1cccc(NC(=O)NNC(=O)CCC(=O)Nc2ccc(C)c(C)c2)c1`, the inhibition is -12%. The same measure for `CC1CCC(NC(=O)Cn2ncc3ccccc32)CC1` (centres undefined): 8.4%; for `Cc1cc(C(=O)NNC(=S)Nc2ccccc2C)cs1`: 70.7% (active). In the case of `O=C(Cn1cc(C(F)(F)F)ccc1=O)N/N=C/c1ccc(F)cc1`, the inhibition was -3.8%. The same measure for `Cc1ccc(Nc2nc3ccccc3s2)cc1`: -5.9%. As to `CCN1C(=O)N(C)C2(c3ccccc3)N(C)C(=O)N(C)C12c1ccccc1` (centres undefined), the inhibition was 13.6%. Regarding `CC(Sc1nncn1C)C(=O)Nc1nnc(-c2ccccc2)s1` (centres undefined), the inhibition was 8.5%.

For the molecule `CN(C)/C=C1\Oc2ccc3ccccc3c2C1=O`, the inhibition is 86.5% (active). `Cc1ccccc1CN1N=C(/C=C/c2ccccc2)CCC1=O`: the inhibition is -3.6%. With `O=C(O[C@@H]1Cc2c(O)cc(O)cc2O[C@@H]1c1cc(O)c(O)c(O)c1)c1cc(O)c(O)c(O)c1` the figure was 67.2% (active); with `O=C(Cc1c[nH]c2ccccc12)N1CCN(c2ccccc2)CC1`, -10.2%. The same measure for `C=CCn1c(SCC(=O)NC2CCS(=O)(=O)C2)nc2sc(CC)cc2c1=O` (centres undefined): -1.4%. For the molecule `COc1cc(N)c(Cl)cc1Cl`, the inhibition was -7.9%. Consider `CCOC(=O)C1C(=O)NC(SCC(=O)OC)=C(C#N)C1c1ccccc1OCC` (centres undefined), for which the inhibition was 14.3%.

With `COCCn1cc(C(=O)c2cc(Br)ccc2O)cc(C#N)c1=O`, the inhibition was -5.8%. For `Cc1nnc(Sc2cc(NCCCO)c([N+](=O)[O-])c3nonc23)s1`, the inhibition is 31.1%. The same measure for `Cc1ccc(NC2=CC(=O)CC(c3ccccc3)C2)cc1` (centres undefined): 7.6%; for `N#CC(c1cccc(Cl)c1)c1ncc(C(F)(F)F)cc1Cl` (centres undefined): 9.9%; for `O=C(CC(SCCO)c1ccc2c(c1)OCO2)c1ccco1` (centres undefined): 10.7%. `COc1cc(C(=S)N2CCCC2)cc(OC)c1O`: the inhibition is 17.5%. The same measure for `NC(N)=N/N=C/c1ccc(Br)cc1`: -2.5%.

With `CCOc1ccc(S(=O)(=O)NCc2ccccc2)cc1C(N)=O`, the inhibition is 8.4%. With `CN(C)S(=O)(=O)N1CCC(CO)(Cc2cccc(C(F)(F)F)c2)CC1`, the inhibition was 3%. Take `CCOCC(=O)Nc1nc2ccc(C)cc2s1`: the inhibition was 110% (active). Consider `CCN(C(=O)COC(=O)c1cc(-c2ccccc2)nc2c1c(C)nn2-c1ccccc1)C1CCS(=O)(=O)C1` (centres undefined), for which the inhibition was 14.7%. For the molecule `CCNC(=O)CC1SC(=Nc2ccc(C)cc2)NC1=O` (centres undefined), the inhibition is -4.7%. Take `O=C(NC(=S)Nc1cc(S(=O)(=O)N2CCOCC2)ccc1N1CCOCC1)C1CCCC1`: the inhibition was -1.5%. As to `NS(=O)(=O)c1ccc(CNC(=S)NCc2ccc(Cl)cc2)cc1`, the inhibition was 6.3%. With `CSC1=C(C#N)C(c2ccc3c(c2)OCO3)C2=C(CCCC2=O)N1` (centres undefined), the inhibition was -3%.

Consider `Cc1cc(C)nc(N2CCCC(C(=O)Nc3nnc(C)s3)C2)n1` (centres undefined), for which the inhibition was -13.6%. On to `COc1ccc(/C=N\NC(=O)c2cccc([N+](=O)[O-])c2)cc1Cn1cc([N+](=O)[O-])cn1`, for which the inhibition is 10%.

Take `CCCCNC(c1ccccc1)c1ccncc1` (centres undefined): the inhibition was 6.1%. For the molecule `O=C(COc1ccccc1-c1ccccc1)N/N=C/c1ccc2ccccc2c1`, the inhibition was 8.9%. With `COc1ccccc1N1CCN(Cc2cc(Br)c(O)c3ncccc23)CC1` the figure was 25.4%; with `CC1CCC/C(=C\Nc2ccc3c(c2)OCO3)C1=O` (centres undefined), 8.9%. Take `Oc1cccc(/C=N/NC(=S)NCCN2CCOCC2)c1O`: the inhibition was 66.9% (active). Turning to `CN(C)CCN(Cc1cc2cc3c(cc2[nH]c1=O)OCO3)C(=S)NCc1ccco1`, the inhibition is 9.6%. Take `O=C1CCCN2N=C(SCC(=O)N3N=C(c4ccc(Br)cc4)CC3c3ccc(F)cc3)SC2=N1` (centres undefined): the inhibition is 22.3%. The same measure for `COc1cc(CNc2ccc(N3CCCC3)cc2)ccc1OCc1ccccc1F`: 29.9%.

For `COC(=O)c1cccc(-n2[nH]nnc2=S)c1`, the inhibition is 64.8% (active). For the molecule `Nc1cc(C(=O)OCC(=O)NCc2ccco2)ccc1Cl`, the inhibition is -6.8%. On to `CCOC(=O)C(=O)Nc1sc(C(=O)N2CCOCC2)c(C)c1C#N`, for which the inhibition is 2.7%. As for `CC(NC(=O)c1sc2cc([N+](=O)[O-])ccc2c1Cl)C(C)(C)C` (centres undefined), the inhibition is 57.2% (active).

As for `COc1cccc(C(c2sc3nc(C)nn3c2O)N2CCC3(CC2)OCCO3)c1` (centres undefined), the inhibition is 5.1%. With `CC(C)CC(C(=O)Nc1ccc2c(c1)OCCO2)N1C(=O)c2ccccc2C1=O` (centres undefined) the figure was -13.9%; with `N=C1C=CC=C2C1=NC1(CCCCC1)N2O`, 72.2% (active); with `Cc1ccc([N+](=O)[O-])cc1-c1[nH]c(-c2ccc(O)c(O)c2)nc1-c1ccccc1`, 51.7% (active).

Turning to `CCc1ccccc1NC(=O)c1cc(C2CC2)on1`, the inhibition is -4.9%. `O=[N+]([O-])c1ccc(O)c2ncccc12`: the inhibition was -7.5%. `C=CCn1c(C)nc2ccccc2c1=O`: the inhibition was 10%. With `C/C(=N\NC(=O)c1nn(C)c(C)c1Br)c1cccc(NC(=O)c2ccc(F)cc2)c1` the figure was 50.8% (active); with `COc1ccc(N2CCC(CNC(=S)Nc3cccc(C)c3)C2)cc1` (centres undefined), 44.7%; with `CC(C)c1ccc(CN2CC(C(=O)O)CC2=O)cc1` (centres undefined), -7%.
